The values that follow are results of earlier work, collected in PubChem BioAssay AID977611.

Hit rate of the full screen: of about 3,900 compounds, about 3,900 (100%) were called active. The limit is not given here; nearly all actives have Kd up to about 4200 µM. The set was probably picked from earlier hits. The list shows a part of the results. *1 amine or outer side, *2 acyl side, *3 side chain or, on linkers, in order; H or OH if unused. Where a SMILES comes first, the peptide text is derived from it. Bridges are numbered along the chain shown (N, C = ends). Side-chain parts run from the residue outwards. [ ]: non-standard residue; d: D form. X1 = CC(C)C[C@@H](C(=O)[*:2])N(C[C@H](Cc1ccccc1)N[*:3])[*:1]; Orn(CH(NH2)2) = NC(N)NCCC[C@H](N)C(=O)O; S5 = C=CCCC[C@](C)(N)C(=O)O

What is called Kd is the concentration at which binding is half-saturated.

This data set can be described thus: PubChem AID 977611. The following applies: PDB protein-ligand complexes, literature Kd.

Regarding `Nc1nc2[nH]nc(CCC(=O)O)c(=O)c2c(=O)[nH]1`, the Kd (protein: Dihydropteroate Synthase, PDB entry 4db7) is 273 nM (active).

Regarding `C[C@@H](C(=O)O)c1n[nH]c2nc(N)[nH]c(=O)c2c1=O`, the Kd (protein: Dihydropteroate Synthase, PDB entry 4daf) is 76 nM (active).

For the compound `COc1ccccc1[C@@H](Br)[C@H](NC(=O)c1ccc([N+](=O)[O-])cc1)C(=O)N1CCCCC1`, the Kd (protein: Capsid protein, PDB entry 4g93) was 300000 nM (active).

On to `Nc1ncnc2c1ncn2[C@@H]1O[C@H](COP(O)O)[C@@H](O)[C@H]1O`, for which the dissociation constant (Kd) (PDB entry 4qsk) was 8000 nM (active).

As for `C[C@@H](Oc1ccc(Oc2ncc(C(F)(F)F)cc2Cl)cc1)C(=O)O`, the Kd (protein: carboxyltransferase subunit of ACC (AccD6), PDB entry 4g2r) is 35800 nM (active).

For the compound `OC(Cc1cccc(-c2cccc3c2oc2ccccc23)c1)([P+](O)(O)O)[P+](O)(O)O`, for the setting “protein: Diterpene synthase Rv3378c, PDB entry 3wqm”, the Kd is 560 nM (active).

Take `CN1CCN(c2cccc(CN)c2)CC1`: the Kd (protein: CATIONIC TRYPSIN, PDB entry 4abg) was 271000 nM (active).

With `CC(C)C[C@@H]1NC(=O)[C@H](C)NC(=O)[C@@H]2CSSC[C@H](NC(=O)CN)C(=O)N[C@@H](CSSC[C@@H](C(=O)O)NC(=O)[C@H](Cc3ccc(O)cc3)NC(=O)[C@H](CCCCN)NC(=O)[C@@H]3CCCN3C(=O)[C@H](CC(N)=O)NC(=O)[C@H](CC(N)=O)NC1=O)C(=O)N[C@@H](CO)C(=O)N[C@@H](CC(C)C)C(=O)N1CCC[C@H]1C(=O)N1CCC[C@H]1C(=O)N2` (H-GCCSLPPCALNNPKYC-OH; disulfide 2-8, 3-16), under “protein: nicotinic acetylcholine receptor homolog AChBP(?7-nAChR), PDB entry 2br8”, the Kd is 32.6 nM (active).

On to `Cc1ccc(C(=O)Nc2ccc(S(O)(O)O)c3cc(S(O)(O)O)cc(S(O)(O)O)c23)cc1N`, for which the Kd (protein: Nucleocapsid protein, PDB entry 4j4v) was 440 nM (active).

As for `NCCc1c[nH]c2ccccc12`, the dissociation constant Kd (protein: Biogenic amine-binding protein, PDB entry 4ge1) is 370 nM (active).

In the case of `Cc1[nH]c2ccccc2c1CC(=O)N[C@@H](Cc1ccccc1)C(=O)N(C)c1ccccc1`, the equilibrium dissociation constant (Kd) is 260 nM (active) (protein: CAPSID PROTEIN P24 CA Hexamer, PDB entry 4qnb) and 120 nM (active) (protein: Capsid protein p24, PDB entry 4u0e).

In the case of H-PVLFPGAPFGQPPA-OH, the Kd (protein: Capsid protein p24, PDB entry 4u0b) was 50000 nM (active).

With `CC(C)C[C@H](NC(=O)[C@@H](NC(=O)[C@@H]1CCCN1)C(C)C)C(=O)N[C@@H](Cc1ccccc1)C(=O)N1CCC[C@H]1C(=O)NCC(=O)N[C@@H](CCC(N)=O)C(=O)N1CCC[C@H]1C(=O)N[C@@H](Cc1ccccc1)C(=O)NCC(=O)N[C@@H](CCC(N)=O)C(=O)N1CCC[C@H]1C(=O)N1CCC[C@H]1C(=O)O` (H-PVLFPGQPFGQPP-OH), the dissociation constant (Kd) (protein: CAPSID PROTEIN P24 CA Hexamer, PDB entry 4wym) was 99800 nM (active).

As to `CC(C)C[C@H](NC[C@H](Cc1ccccc1)NC(=O)[C@H](CC(N)=O)NC(=O)CNC(=O)[C@@H]1CCCN1C(=O)[C@@H](N)CCCNC(N)N)C(=O)N[C@@H](CCC(N)=O)C(=O)N[C@@H](CO)C(=O)N[C@@H](CCCNC(N)N)C(=O)N1CCC[C@H]1C(N)=O` (H-[X1]([Asn-Gly-Pro-Orn(CH(NH2)2)])QS[Orn(CH(NH2)2)]P-NH2), the Kd by setting is: (protein: PR(HIV-1 protease) with the V82A mutation (PRV82A), PDB entry 2aof) 28200 nM (active); (protein: wild-type PR(HIV-1 protease), PDB entry 2aoi) 96700 nM (active).

As to H-PVLFPGQPFGQPPA-OH, the Kd (protein: Capsid protein p24, PDB entry 4u0a) is 50000 nM (active).

Take `COC(=O)C[C@@H]1N=C(c2ccc(Cl)cc2)c2c(sc(C)c2C)-n2c(C)nnc21`: under “protein: Bromodomain-containing protein 4, PDB entry 4f3i”, the Kd is 36.1 nM (active).

On to `NC1NC(=O)c2ncn([C@@H]3O[C@H](CO[P+](O)(O)O[C@H]4[C@@H](O)[C@H](n5cnc6c5NC(N)NC6=O)O[C@@H]4COP(O)O)[C@@H](OP(O)O)[C@H]3O)c2N1` (stereo not given in full), for which the Kd (protein: Simian 11 rotavirus (serotype 3 / strain SA11-Ramig), PDB entry 4g0a) was 25.3 nM (active).

Consider `C[C@H]1OC(c2cccc(O)c2O)=N[C@@H]1C(=O)N(CCCNC(=O)c1cccc(O)c1O)CCCNC(=O)c1cccc(O)c1O`, for which, for the setting “protein: Neutrophil gelatinase-associated lipocalin, PDB entry 4k19”, the dissociation constant (Kd) was 4.4 nM (active).

As for H-ITFEDLLDYYGP-OH, the Kd is, setting by setting: (protein: HIV-1 Capsid Protein(L211S), PDB entry 3ds4) 64500 nM (active); (protein: HIV-1 Capsid Protein(N183A), PDB entry 3ds0) 14900 nM (active); (protein: HIV-1 Capsid Protein(Y169A), PDB entry 3ds3) 6000 nM (active).

H-EDMFAKLKDKFFNEINK-OH: the Kd (PDB entry 2nm1) is 34 nM (active).

For `CC(C)C[C@H](NC(=O)[C@@H](NC(=O)[C@H](CCC(=O)O)NC(=O)[C@@H](N)Cc1ccc(O)cc1)[C@@H](C)O)C(=O)N[C@@H](CO[P+](O)(O)O)C(=O)N[C@@H](CC(=O)O)C(=O)N[C@@H](CO[P+](O)(O)O)C(=O)N[C@@H](CCC(=O)O)C(=O)O`, the dissociation constant Kd (protein: Msx2-interacting protein, PDB entry 2rt5) was 190 nM (active).

Regarding H-TFKKTN-OH, the Kd (protein: Coatomer subunit beta', PDB entry 4j86) is 171000 nM (active).

For `CC[C@H](C)[C@H](N)C(=O)N[C@H](C(=O)N[C@@H](Cc1ccccc1)C(=O)N[C@@]1(C)CCC/C=C\CCC[C@@](C)(C(=O)N[C@@H](Cc2ccc(O)cc2)C(=O)N[C@@H](Cc2ccc(O)cc2)C(=O)NCC(=O)N[C@@H](CCCCN)C(=O)N[C@@H](CCCCN)C(=O)N[C@@H](CCCCN)C(=O)O)NC(=O)[C@H](CC(C)C)NC(=O)[C@H](CC(C)C)NC(=O)[C@H](CC(=O)O)NC1=O)[C@@H](C)O` (H-ITF[S5]DLL[S5]YYGKKK-OH; staple (Z) 4-8), under “protein: Capsid protein p24(W184A, M185A), PDB entry 2l6e”, the Kd is 1000 nM (active).

`CC[C@H](C)[C@H](N)C(=O)N[C@H](C(=O)N[C@@H](Cc1ccccc1)C(=O)N[C@@H](CCC(=O)O)C(=O)N[C@@H](CC(=O)O)C(=O)N[C@@H](CC(C)C)C(=O)N[C@@H](CC(C)C)C(=O)N[C@@H](CC(=O)O)C(=O)N[C@@H](Cc1ccc(O)cc1)C(=O)N[C@@H](Cc1ccc(O)cc1)C(=O)NCC=O)[C@@H](C)O` (H-ITFEDLLDYYG-aldehyde): the dissociation constant (Kd) (protein: HIV-1 Capsid Protein(E187A), PDB entry 3ds1) was 2000 nM (active).

On to `CC(C)C[C@H](NC(=O)[C@H](CCCCN)NC(=O)[C@H](CC(C)C)NC(=O)[C@@H](NC(=O)[C@H](CC(N)=O)NC(=O)[C@H](CCC(N)=O)NC(=O)[C@H](CCCCN)NC(=O)[C@@H](NC(=O)[C@H](Cc1ccc(O)cc1)NC(=O)[C@H](CCCCN)NC(=O)[C@@H]1CCCN1)C(C)C)[C@@H](C)O)C(=O)N[C@@H](C)C(=O)N[C@H](C(=O)O)[C@@H](C)O`, for which, for the setting “protein: SEC3 wt, PDB entry 1jwm”, the Kd is 270000 nM (active).

As for H-ITYDKGIQTDQ-OH, the Kd (protein: Dynein light chain 1, cytoplasmic, PDB entry 4ht6) was 620 nM (active).
